HP1b chromo inh: HTS for Inhibitors of HP1-beta Chromodomain Interactions with Methylated Histone Tails; 390,000 tested, 0.56% active; AlphaScreen HP1-beta / biotin-H3K9me3 peptide binding; Potency, µM (titrated, usually from 114 µM), inactives show top-dose activity change, negative = inhibition, actives largely listed as inhibitors; Chromobox protein homolog 1 (Homo sapiens), P83916; also: potency is read from the fitted curve at half-maximal effect; nearly all actives have a fitted effect of over 70% in size
Target sequence (P83916 whole entry, looked up): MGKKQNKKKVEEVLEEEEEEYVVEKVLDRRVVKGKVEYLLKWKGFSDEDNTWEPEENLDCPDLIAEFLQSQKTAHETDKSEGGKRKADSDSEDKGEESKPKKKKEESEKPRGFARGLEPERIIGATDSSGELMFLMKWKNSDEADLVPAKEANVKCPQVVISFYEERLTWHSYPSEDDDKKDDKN
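AlphaScreen: HP1-beta (50 nM) preformed 30 min with biotin-H3(1-18)K9me3 peptide (50 nM) in PBS pH 7.4, 0.01% Tween-20. Compound added for 30 min at RT, then streptavidin donor/nickel chelate acceptor beads (10 ug/mL) for 30 min.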
BAZ2B block: qHTS Assay for Inhibitors of BAZ2B; Bromodomain adjacent to zinc finger domain protein 2B (Homo sapiens), Q9UIF8; AlphaScreen BAZ2B-H3K14Ac peptide displacement; Potency, µM (highest dose often 114 µM), for inactives: top-dose activity change, negative = inhibition, actives largely listed as inhibitors; 360,000 tested, 4.4% active; AID 504333, 2011; also: potency is read from the fitted curve at half-maximal effect; % is scaled to controls: 0 for no effect and ±100 for the full control effect; nearly all actives have a fitted effect of over 60% in size
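Inhibition is scored as reduced AlphaScreen emission. The BAZ2B/b-H3(5-23)K14Ac complex (50 nM each) in PBS pH 7.4, 0.01% Tween-20 meets compound (up to 110 uM) for 30 min at RT before bead addition.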
Six1-Eya2 blk: qHTS Assay for Inhibitors of the Six1/Eya2 Interaction. activity change, % (no concentration beside the values). AlphaScreen GST-Six1/His-Eya2 binding, biochemical; hits give low values. 360,000 tested, 0.56% active; in the data active = activity change below about -65%; inconclusive = mostly about -30% to -63%; also: % is scaled to controls: 0 for no effect and ±100 for the full control effect
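AlphaScreen luminescence read after one hour at 37 °C in darkness. Pin-transferred compounds met GST-Six1 and His-Eya2 protein (5X stock 250 nM/500 nM) plus glutathione donor and Ni-chelate acceptor beads (5X, 50 ug/mL).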
G9a inh: qHTS Assay for Inhibitors of Histone Lysine Methyltransferase G9a; Histone-lysine N-methyltransferase EHMT2 (Homo sapiens), Q96KQ7; G9a H3K9 monomethylation, AlphaScreen, 2 h; Potency, µM (highest dose often 102 µM), for inactives: at the top dose activity, negative = inhibition, actives largely listed as inhibitors; 350,000 tested, 8.8% active; AID 504332, 2011; also: potency is read from the fitted curve at half-maximal effect; % is scaled to controls: 0 for no effect and ±100 for the full control effect; nearly all actives have a fitted effect of over 75% in size
Target sequence (Q96KQ7 913-1193 limits assumed): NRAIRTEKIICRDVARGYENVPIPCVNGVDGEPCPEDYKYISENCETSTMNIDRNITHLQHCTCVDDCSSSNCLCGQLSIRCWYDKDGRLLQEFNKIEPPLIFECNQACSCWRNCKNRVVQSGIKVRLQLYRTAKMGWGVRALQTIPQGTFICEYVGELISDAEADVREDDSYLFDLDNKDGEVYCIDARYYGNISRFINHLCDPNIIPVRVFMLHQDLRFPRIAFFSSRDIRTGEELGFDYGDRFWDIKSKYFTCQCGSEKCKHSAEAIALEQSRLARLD
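AlphaScreen read-out: biotin-H3K9 peptide (500 nM) methylation by 20 nM enzyme with 20 uM SAM, 2 h at room temperature after 15 min compound preincubation; anti-monomethyl H3K9 antibody plus donor/acceptor beads, 10 min dark.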
CtBP-E1A inh: qHTS Assay for Inhibitors of the CtBP/E1A Interaction; CtBP / adenovirus E1A interaction (AlphaScreen); AlphaScreen GST-E1A/His-CtBP binding, 1536-well; hits give low values; 340,000 tested, 0.49% active; activity change, % (test concentration not listed); in the data active = activity change below about -65%; inconclusive = mostly about -30% to -63%; also: % is scaled to controls: 0 for no effect and ±100 for the full control effect
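Steps: dispense buffer (Tris pH 8.0, NaCl 300 mM, TCEP 1 mM, BSA, Tween 20); add 5X protein mix (GST-E1A, His-CtBP, 125 nM each); pin 23 nL compound; 2 h at 37 °C, dark; add 5X beads (50 ug/mL); 1 h; read.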
JMJD2A Tudor inh: qHTS Assay for Inhibitors of JMJD2A-Tudor Domain; Lysine-specific demethylase 4A (Homo sapiens), O75164; AlphaScreen JMJD2A-Tudor / H3K4me3 peptide binding; Potency, µM (top dose mostly 114 µM), for inactives: top-dose activity change, negative = inhibition, hits mostly inhibitors; 390,000 tested, 4.4% active; also: potency is read from the fitted curve at half-maximal effect; % is scaled to controls: 0 for no effect and ±100 for the full control effect; nearly all actives have a fitted effect of over 50% in size
The depositor's hits bear a star; u = inconclusive; x = no result given; [ ] = remark or other dose. This is a sample that favours compounds with a hit; in the whole collection about 10% have one here. Unless noted, calls follow the shape of the dose curve; as a rule, active = well fitted inhibition curve with a large enough effect; inconclusive = small, poorly fitted or top-dose-only effect; inactive = no such curve, though single readings can be large or run the other way.

SMILES | HP1b chromo inh | BAZ2B block | Six1-Eya2 blk | G9a inh | CtBP-E1A inh | JMJD2A Tudor inh
CC(=O)OC1C(N2CCCCC2)c2c(ccc(/C=C/C(=O)N3CCCCC3)c2O)OC1(C)C (centres undefined) | 11.3% | -5.3% | 8.2 | 8.7% | 1.6 | -6.2%
COc1ccc(S(=O)(=O)N2CCN(CC(=O)NC(C)c3cccs3)CC2)cc1 (centres undefined) | x | x | 18.2 | x | -13.7 | x
CC(C)(C)n1cnc2cc(NS(=O)(=O)c3ccccc3)ccc21 | 36.7% | 7.6% | -1.8 | -39.3%[12.7 µM] | -16.2 | -16.1%
CN1CCN(c2ncc3ncc(=O)n(C[C@H]4CCCO4)c3n2)CC1 | x | x | x | -9.0%[0.501 µM] | x | x
COc1ccc(N2CC(C(=O)Nc3nnc(SCC(=O)NCc4ccco4)s3)CC2=O)cc1 (centres undefined) | -4.6% | 50.1µM* | -5.7 | 44.7µM* | 2.2 | u
Cc1cc(C)c(NC(=O)CNC(=O)c2cc(C3CC3)nn2-c2ccccc2)c(C)c1 | 16.3% | 12.8% | -1.4 | 9.8%[59 µM] | -6.6 | -9.5%
CC1CN(C(=O)CCC(=O)NCc2cccs2)c2ccccc2O1 (centres undefined) | 15.5% | -2.8% | x | -3.3%[59 µM] | x | -19.5%
O=[N+]([O-])c1ccc2c(c1)N([O-])C1(CCCCC1)[N+]2=O | u | 39.8µM* | -11.7 | x | -5.2 | u
COc1ccc(N2CCN(CCCNC(=O)C3CCCN(S(=O)(=O)c4cnc[nH]4)C3)CC2)cc1 (centres undefined) | 38.2% | 6.4% | 1.7 | 50.1µM* | -2.3 | u
Cc1ccccc1C1c2[nH]c3ccccc3c2CCN1C(=O)c1ccc(=O)n(C)n1 (centres undefined) | -2.8% | 10µM* | -5.2 | -24.8%[59 µM] | 23.4 | u
O=c1cc(CN2CCc3ccccc3C2)nc2sccn12 | 41.9% | 6.6% | -4.7 | 79.4µM* | -1.4 | -5.6%
COc1c(C(=O)NC(=S)Nc2nnn(C)n2)cc2ccccc2c1Br | -6.6% | -5.4% | 19.8 | x | -3.2 | -8.1%
O=C(NCCn1c(C(F)(F)F)nc2cc(C(F)(F)F)ccc21)[C@H]1CCCN1c1nc(CN2CCCCC2)cs1 | 33.2% | -30.2% | 5.7 | 70.8µM* | x | -28.2%
COc1ccc(-c2cccc(N3CCN(c4ccccn4)CC3)n2)cc1OC | x | x | -13.4 | x | -11.6 | x
CCNC(=O)CN(c1ccccc1OC)S(=O)(=O)c1cccs1 | 8.3% | 3.6% | 4.8 | 4.3%[59 µM] | 3.8 | -13.6%
O=C(N/N=C/c1cc(Cl)cc([N+](=O)[O-])c1O)C1CC1 | 2.9% | -31.5% | u | u | x | -30.3%
Cn1c(SCC(=O)NC2CCCC2)nnc1-c1ccncc1 | 34.1% | -11.5% | -0.3 | x | 3.7 | -10.3%
COCC(=O)N1CCC(c2nc3ccccc3[nH]2)CC1 | x | x | -20.6 | x | -0.9 | x
c1ccc(N2CCN(Cc3ccc4c(c3)OCO4)CC2)nc1 | u | x | -2.6 | x | 2.5 | 28.2µM*
Cc1c(Cl)cccc1-n1nc(C)c2c(C(=O)NCc3ccccc3)cc(C3CC3)nc21 | 22.7% | 8.4%[57.1 µM] | x | u | x | -10.4%
CC(=O)c1ccc(NC(=O)c2cccc(N3C(=O)c4ccccc4C3=O)c2)cc1 | 14.1% | -31.2% | 7.4 | 79.4µM* | -5.0 | -5.1%
Cc1c(Cl)cn2c(=O)cc(CN3CCN(c4ccccc4)CC3)nc2c1Cl | 29.4% | -13.8% | -2.7 | 39.8µM* | x | -10.5%[11.4 µM]
COc1ccc(N2CCN(CC(=O)c3ccccc3)CC2)cc1 | -2.1% | -20.7% | -5.8 | 11.2µM* | 0.1 | u
CC(C)CN(CCCNC(=O)c1cc(=O)[nH]c2ccc(S(=O)(=O)N3CCCCCC3)cc12)CC(C)C | 21.3% | 2.2% | x | 2.2%[59 µM] | x | -14.7%
COc1ccccc1C(=O)N1CCC(c2noc(-c3ccc(S(=O)(=O)N4CCCC4)cc3)n2)CC1 | 21.4% | -10.0% | x | 0.4%[59 µM] | x | -23.0%
SMILES | HP1b chromo inh | BAZ2B block | Six1-Eya2 blk | G9a inh | CtBP-E1A inh | JMJD2A Tudor inh
COCCN1CSC(=S)N(Cc2ccco2)C1 | -29.5% | -0.4% | -1.3 | 44.7µM* | -5.4 | u
O=C(O)C12CC3CC(C1)CC(n1ncc(NCc4ccco4)c(Cl)c1=O)(C3)C2 | 14.2% | -2.4% | 16.7 | 79.4µM* | 6.0 | -4.9%
O=C(COC(=O)CCc1c[nH]c(=O)[nH]1)Nc1cccc(Cl)c1 | 37.3% | 0.2% | -1.5 | 39.8µM* | 1.3 | -10.8%
COCCn1c(-c2ccc(OC)cc2)cnc1SCC(=O)Nc1cccc2ccccc12 | -47.2% | 17.8µM* | u | 35.5µM* | u | 25.1µM*
CCCCC1(CO)C(=O)N(c2ccccc2)N(c2ccccc2)C1=O | 10.9% | -8.4% | -7.9 | x | -8.6 | -23.4%
COc1ccc(Nc2nc(-c3ccccc3O)nc3ccccc23)cc1 | 2.4% | -2.4% | -24.1 | 19.8%[2.33 µM] | -15.4 | -7.1%
CC(Oc1ccc(F)cc1)C(=O)Nc1cccc(-c2nn[nH]n2)c1 (centres undefined) | -0.4% | -17.1% | -7.0 | 25.1µM* | -6.0 | -22.7%
O=C(O)CSc1cccnc1Sc1ccc(Cl)cc1 | 43.7% | x | 1.0 | x | 7.7 | -14.4%
O=C1CC(SCCc2nc3ccccc3[nH]2)C(=O)N1c1ccc(Cl)cc1 (centres undefined) | 39.9% | 0.3% | 5.1 | -48.9% | -1.8 | -7.0%
CC(C(=O)NC1C(=O)N2C(C(=O)O)=C(CSc3nnnn3C)CSC12)n1cc(Br)cn1 (centres undefined) | 21.3% | 50.1µM* | -6.6 | 28.2µM* | -1.9 | -22.8%
O=C(CSc1nccn1Cc1ccc(F)cc1)Nc1nc2ccccc2s1 | -17.8%[57 µM] | u | x | -46.9%[59 µM] | x | u
COc1ccc(-c2cc(=O)c3cc(OC)ccc3[nH]2)cc1 | 28.4% | -2.1% | 2.3 | 79.4µM* | 9.5 | -7.1%
Cc1cccc(NC(=O)C(C)OC(=O)c2ccccc2NS(=O)(=O)c2cc(C)c(C)c([N+](=O)[O-])c2)c1 (centres undefined) | 13.1% | -11.2% | -12.9 | -18.7%[59 µM] | -6.2 | -25.7%
CCCCn1nnnc1C(c1ccccc1)N1CCN(c2cc(C)ccc2C)CC1 (centres undefined) | x | x | 0.4 | x | 4.2 | x
Cc1ccc(NC(=O)c2ccc3c(=O)n4c(nc3c2)CCC4)cc1S(=O)(=O)N(C)C | 4.5% | -29.4% | u | 3.1% | u | -19.3%

Source: PubChem (National Center for Advancing Translational Sciences (NCATS))
